# Hit rate of the full screen: of about 310,000 compounds, about 14,000 (4.5%) showed an effect of 50% or more. Effects have a minus sign here. Many of the other results were omitted from the sample, so strong results are more common in it than they were.
# Molecular target: human ether-à-go-go-related gene (hERG) potassium channel (human, UniProt Q12809)
# Experiment: primary screen, population patch clamp on CHO cells stably expressing hERG; higher = less effect of the substance
# 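Note: peak tail current of the secondary pulse compared with the same well before compound.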
# human ether-à-go-go-related gene (hERG) potassium channel, sequence (Q12809 whole entry, looked up): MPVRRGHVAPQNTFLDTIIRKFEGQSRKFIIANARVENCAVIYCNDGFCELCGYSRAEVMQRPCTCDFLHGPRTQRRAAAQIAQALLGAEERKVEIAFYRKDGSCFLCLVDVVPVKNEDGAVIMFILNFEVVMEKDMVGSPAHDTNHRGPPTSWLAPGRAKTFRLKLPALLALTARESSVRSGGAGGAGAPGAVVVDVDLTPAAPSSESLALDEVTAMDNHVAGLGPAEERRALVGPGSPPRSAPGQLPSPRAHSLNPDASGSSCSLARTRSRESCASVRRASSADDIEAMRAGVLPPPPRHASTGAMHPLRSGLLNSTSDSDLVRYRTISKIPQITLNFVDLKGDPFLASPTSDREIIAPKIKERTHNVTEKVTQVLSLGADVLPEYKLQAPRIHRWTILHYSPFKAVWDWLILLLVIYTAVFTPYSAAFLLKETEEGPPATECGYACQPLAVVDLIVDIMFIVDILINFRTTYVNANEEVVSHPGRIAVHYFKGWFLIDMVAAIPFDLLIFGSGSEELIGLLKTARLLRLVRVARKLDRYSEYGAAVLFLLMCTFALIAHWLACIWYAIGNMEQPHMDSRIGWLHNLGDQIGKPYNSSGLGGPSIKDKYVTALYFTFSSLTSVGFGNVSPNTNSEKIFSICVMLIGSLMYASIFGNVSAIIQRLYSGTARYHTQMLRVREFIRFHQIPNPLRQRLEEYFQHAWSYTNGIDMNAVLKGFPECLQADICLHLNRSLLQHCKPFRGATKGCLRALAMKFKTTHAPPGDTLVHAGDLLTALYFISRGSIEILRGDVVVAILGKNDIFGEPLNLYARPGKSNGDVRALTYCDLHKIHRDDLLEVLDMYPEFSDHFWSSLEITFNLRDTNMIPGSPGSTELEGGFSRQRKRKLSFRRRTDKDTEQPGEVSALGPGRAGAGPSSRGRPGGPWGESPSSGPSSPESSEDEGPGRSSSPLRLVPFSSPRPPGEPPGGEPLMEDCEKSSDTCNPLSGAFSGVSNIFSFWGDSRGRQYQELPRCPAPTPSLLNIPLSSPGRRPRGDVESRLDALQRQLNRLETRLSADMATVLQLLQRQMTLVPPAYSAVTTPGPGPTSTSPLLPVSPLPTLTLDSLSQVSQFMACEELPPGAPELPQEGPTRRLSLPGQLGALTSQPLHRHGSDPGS
row,SMILES,"hERG current change (%, negative = inhibition) at 10uM [%]"
1,CC1=C(c2ccc(F)cc2)[N+](=O)C(C)(C)N1[O-],17.7
2,Cc1ccc(CSc2nc3ccccc3c(=O)n2Cc2ccco2)cc1,8.42
3,Cc1ccccc1OCC(=O)NN1C(=O)C2C3C=CC(O3)C2C1=O (stereo not drawn),12.3
4,S=C(Nc1ccc(Cl)cc1Cl)N1CCOCC1,11.1
5,COc1cc(OC)cc(C(=O)Nc2ccc(S(=O)(=O)Nc3ncccn3)cc2)c1,12.8
6,Cl.O=C(COc1ccccc1)N1CCN(CC(O)COc2ccccc2)CC1 (stereo not drawn),-50.8
7,CCOC(=O)C1CCCN(CCSc2ccc(C)cc2)C1.Cl (stereo not drawn),-28.3
8,O=C(CN1CCN(Cc2ccccc2Cl)CC1)N/N=C/c1cccs1,-20.4
9,O=C(CO/N=C/c1ccc(OC(F)F)cc1)NC1CCCC1,-49
10,Cc1ccc(CSCC(=O)Nc2cc(S(=O)(=O)N3CCOCC3)ccc2OC(C)C)cc1,-30.5
11,COc1ccccc1CCCNC(=O)C1CCC(=O)N(Cc2ccccc2F)C1 (stereo not drawn),-1.76
12,CC1CCC2C(=O)N(c3ccccc3OC(=O)c3ccccc3F)C(=O)C2C1 (stereo not drawn),-10.3
13,COc1ccc(Cn2c(=S)[nH]c3cc(OC)c(OC)cc3c2=O)cc1,20.4
14,COC(=O)C1C(=O)N2CCCSC2=C(C#N)C1c1cccs1 (stereo not drawn),1.49
15,CCCc1cc(=O)oc2cc(OCC(=O)N3C[C@H]4C[C@@H](C3)c3cccc(=O)n3C4)c(Cl)cc12,-14.7
16,Cc1nonc1NC(=O)CSc1nc(CCC2CCCC2)nc2ccccc12,3.64
17,COC(=O)c1c(N2C(=O)[C@H]3[C@@H](C2=O)[C@]2(C(=O)Nc4c2ccc(C)c4C)N2CCC[C@@H]32)sc(C)c1C,15.4
18,Cc1ccc(-c2sc(-c3ccccc3)nc2CC(=O)Nc2ccccc2F)cc1,6.09
19,Cc1ccc(C)c(N(CC(=O)NC2CCCC2)S(=O)(=O)c2ccccc2)c1,19.9
20,Cc1oc(-c2ccccc2)nc1C(=O)O,17
21,COc1ccc(Cl)cc1NC(=O)CSc1nnc(C)c(=O)n1N,2.48
22,Cc1cccc(OCC(=O)O/N=C(\N)Cc2ccc([N+](=O)[O-])cc2)c1,-32.5
23,COc1ccc(Cc2noc(CN3CCN(C4CCc5ccccc5C4)CC3)n2)cc1OC (stereo not drawn),-68.8
24,COc1ccccc1C(=O)N1CCN(CCNC(=O)C(=O)Nc2ccc(Br)c(C)c2)CC1,-48.8
25,Cc1cc(C)c(OC2(c3ccccc3)OC(=O)c3ccccc32)c(C)c1 (stereo not drawn),-5.57
26,COc1ccc(S(=O)(=O)NCc2ccco2)cc1C(=O)N1CCOCC1,21

row,SMILES,"hERG current change (%, negative = inhibition) at 10uM [%]"
1,CC(OC(=O)Cc1c(F)cccc1Cl)C(=O)NC1(C#N)CCCCC1 (stereo not drawn),-22.4
2,CC(C)OC(=O)CN1CCN(c2ccc(Cl)cc2)CC1,1.73
3,O=C(c1ccco1)N1N=C(c2ccco2)CC1c1ccc(Cl)cc1Cl (stereo not drawn),11.9
4,Nc1cc(-c2ccccc2)nn1Cc1ccc(Cl)cc1,-19
5,CCCOc1ccc(N2CC(C(=O)Nc3ccccc3C(=O)NC)CC2=O)cc1 (stereo not drawn),-71.8
6,Cc1cc(NC(=O)CSc2nnc(Cn3c(=O)sc4ccccc43)n2-c2ccccc2C)no1,2.54
7,Cc1csc(=O)n1CCC(=O)OCC(=O)c1c(N)n(CC(C)C)c(=O)n(C)c1=O,-26.2
8,CC(C)c1nc2oc3c(NCc4cccnc4)ncnc3c2c2c1CCC2,-50.2
9,COc1ccccc1CC(=O)Nc1ccc(O)cc1C(=O)O,0.828
10,CC1CCN(CCc2nc3cc(NC(=O)COc4ccc([N+](=O)[O-])cc4)ccc3n2C)CC1,-68.4
11,CC(=O)N1CCN(C23CC4CC(CC(C4)C2)C3)CC1,12.3
12,O=C(Oc1ccc(N(C(=O)c2ccncc2)S(=O)(=O)c2cccs2)cc1)c1ccncc1,3.77
13,Cc1cccc(CCNC(=O)C2CCCN(c3ncnc4c3nc3n4CCCCC3)C2)c1 (stereo not drawn),-59.8
14,O=C(NCc1ccco1)c1ccccc1NC(=O)C1CC(=O)N(c2ccc(Cl)cc2)C1 (stereo not drawn),-78.4
15,CCN(CC(=O)NCc1cccs1)C(=O)CCC(=O)c1ccc(C)cc1,-46.9
16,N/C(Cc1ccc(Cl)cc1)=N\OC(=O)Cc1ccc([N+](=O)[O-])cc1,-4.32
17,N#Cc1c(Nc2ccccc2)sc(C(=O)c2ccccc2)c1N,-7.02
18,Cc1csc(NC(=O)CSc2ccc(-c3ccccc3)nn2)n1,-66.9
19,C=C(C)COc1ccc2c(C)c(CCC(=O)NC3CC3)c(=O)oc2c1,-2.92
20,Cc1ccc(-c2noc(CCCN3C(=O)c4ccccc4C3=O)n2)cc1,9.03
21,COc1ccc(OCC(=O)N2CCN(S(=O)(=O)c3ccc(Cl)cc3)CC2)cc1,-22.9
22,Cc1c(/C=N/O)c2ccccc2n1C,5.39
23,O=c1[nH]c(CN2CCN(S(=O)(=O)c3ccccc3C(F)(F)F)CC2)nc2sc3c(c12)CCCC3,10.9
24,O=C(CNCC1(N2CCOCC2)CCCCC1)Nc1ccc(Cl)cc1,-78.8
25,CCOc1ccccc1N(C)C(=O)c1sc2ncn(CC(=O)N3CCCCC3C)c(=O)c2c1C (stereo not drawn),6.44
